In PubChem BioAssay (NCI) one finds growth data, which are given here for 8 compounds.

Test systems include DU-145 prostate; K-562 leukemia; MALME-3M melanoma; MDA-MB-231 breast; RXF 393 renal; SF-268 CNS; SF-295 CNS; SF-539 CNS; UACC-257 melanoma; M14 melanoma; HCT-15 colon; HT29 colon; SNB-75 CNS; SNB-19 CNS; U251 CNS; PC-3 prostate; SK-MEL-5 melanoma; UACC-62 melanoma; LOX IMVI melanoma; SK-MEL-28 melanoma.
Holding throughout (test): NCI-60 one-dose screen, 48 h (100 = growth as untreated, 0 = no growth, -100 = all killed)
Holding throughout (settings): 10 µM unless noted

Compounds without any hit were thinned out: in the full panel of roughly 83,000, 20% have a hit.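 Values shown are percent growth following 48 h exposure of cells in 96-well plates to a single concentration of compound; below 10 was considered active.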 A number with no mark means an inactive call. The source made the active and inactive calls.

Turning to `CCCCc1nc(Cl)c(C2CC(c3ccc(S(N)(=O)=O)cc3)=NN2c2ccc(C#N)cc2)[nH]1` (stereo not given), the growth with DU-145 prostate is 104%; in the assay with K-562 leukemia it was 69.5%; in the assay with MALME-3M melanoma, 105%; with MDA-MB-231 breast, 88%; in the assay on RXF 393 renal, 81.1%; in the assay with SF-268 CNS, 91.9%. Also, the growth with SF-295 CNS is 97.9%; with SF-539 CNS it was 99.9%; in the assay on UACC-257 melanoma, 86.2%; with M14 melanoma, 88.1%; in the assay with HCT-15 colon, 97%; with HT29 colon, 100%. Besides, the growth with SNB-75 CNS was 87.5%; in the assay on SNB-19 CNS, 84.9%; with U251 CNS, 76.7%; in the assay on PC-3 prostate it was 69.4%; with SK-MEL-5 melanoma, 78.3%; with UACC-62 melanoma it was 68%. Besides, the growth in the assay with LOX IMVI melanoma was 86.6%; with SK-MEL-28 melanoma, 107%.
Regarding `C=CCOc1ccc2c(C)cc(=O)oc2c1`, the growth in the assay on DU-145 prostate is 109%; in the assay on K-562 leukemia, 99.4%; in the assay on MALME-3M melanoma, 132%; in the assay on MDA-MB-231 breast, 128%; in the assay on RXF 393 renal, 134%; with SF-268 CNS, 109%. Also, the growth in the assay with SF-295 CNS is 99.8%; in the assay on SF-539 CNS, 103%; in the assay on UACC-257 melanoma it was 105%; in the assay on M14 melanoma, 122%; in the assay on HCT-15 colon, 101%; with HT29 colon it was 94.9%. Moreover, the growth in the assay with SNB-75 CNS was 111%; in the assay on SNB-19 CNS, 122%; in the assay with U251 CNS, 89%; in the assay on PC-3 prostate it was 93%; in the assay with SK-MEL-5 melanoma it was 108%; in the assay on UACC-62 melanoma, 105%. Moreover, the growth with LOX IMVI melanoma was 105%.
Take `O=C(C(=O)N1CCCC1)c1cn(CCCn2cc(C(=O)C(=O)N3CCCC3)c3cc(Br)ccc32)c2ccc(Br)cc12`: the growth is 62.3% in the assay on DU-145 prostate; 81.9% with K-562 leukemia; 58.1% in the assay on MALME-3M melanoma; 82.1% with MDA-MB-231 breast; 82.8% with RXF 393 renal; 53.7% in the assay with SF-268 CNS. Also, the growth is -22.4% (active) in the assay with SF-295 CNS; 69.5% in the assay with SF-539 CNS; 76.4% in the assay with UACC-257 melanoma; 89.2% in the assay on M14 melanoma; 84.6% in the assay on HCT-15 colon; 79.3% in the assay on HT29 colon. The growth was 46.3% in the assay with SNB-75 CNS; 85.5% with SNB-19 CNS; 36.6% in the assay on U251 CNS; 66.5% in the assay with PC-3 prostate; 90.8% in the assay with SK-MEL-5 melanoma; 85.1% in the assay with UACC-62 melanoma. Also, the growth in the assay with LOX IMVI melanoma was 57.9%.
With `CCn1c(Cc2ccccc2Nc2c(Cl)cccc2Cl)nnc1SCC(=O)Nc1ccccc1C(F)(F)F`, the growth with DU-145 prostate was 103%; in the assay on K-562 leukemia, 72.5%; with MALME-3M melanoma, 100%; with MDA-MB-231 breast, 84.8%; in the assay with RXF 393 renal, 94.6%; with SF-268 CNS it was 100%. The growth in the assay with SF-295 CNS is 90.6%; in the assay with SF-539 CNS it was 106%; in the assay with UACC-257 melanoma, 101%; in the assay with M14 melanoma it was 92.2%; with HCT-15 colon it was 84.6%; in the assay with HT29 colon it was 81.8%. The growth was 92.9% in the assay with SNB-75 CNS; 86.5% with SNB-19 CNS; 93.3% in the assay with U251 CNS; 67.4% in the assay with PC-3 prostate; 92% with SK-MEL-5 melanoma; 63.1% with UACC-62 melanoma. The growth is 93.9% in the assay on LOX IMVI melanoma and 107% in the assay with SK-MEL-28 melanoma.
As to `O=C(NNC(=O)c1cccc(Cl)c1)c1ccccc1`, the growth in the assay on DU-145 prostate was 110%; in the assay on K-562 leukemia it was 114%; with MALME-3M melanoma, 106%; in the assay with MDA-MB-231 breast it was 113%; with RXF 393 renal it was 109%; in the assay on SF-268 CNS, 108%. Also, the growth with SF-295 CNS is 106%; in the assay with SF-539 CNS, 107%; in the assay with UACC-257 melanoma, 110%; in the assay on M14 melanoma, 112%; in the assay with HCT-15 colon it was 114%; in the assay on HT29 colon, 104%. Further, the growth is 99.4% with SNB-75 CNS; 119% in the assay on SNB-19 CNS; 100% in the assay with U251 CNS; 91.1% with PC-3 prostate; 101% in the assay on SK-MEL-5 melanoma; 123% with UACC-62 melanoma. Also, the growth with LOX IMVI melanoma was 105%.
In the case of `O=C1C=CN2C(=O)CC=CC2[C@@H]1O` (stereo not given in full), the growth with DU-145 prostate is 118%; with K-562 leukemia it was 109%; in the assay on MALME-3M melanoma, 133%; in the assay on MDA-MB-231 breast it was 122%; in the assay with RXF 393 renal, 118%; in the assay on SF-268 CNS, 111%. Also, the growth with SF-295 CNS was 116%; in the assay with SF-539 CNS, 104%; with UACC-257 melanoma, 108%; in the assay with M14 melanoma it was 104%; in the assay with HCT-15 colon, 138%; with HT29 colon it was 110%. Also, the growth was 94.1% with SNB-75 CNS; 130% in the assay on SNB-19 CNS; 120% with U251 CNS; 94.9% with PC-3 prostate; 109% with SK-MEL-5 melanoma; 115% in the assay with UACC-62 melanoma. In addition, the figures for the growth in the assay on LOX IMVI melanoma and in the assay on SK-MEL-28 melanoma were 100% and 110%, respectively.
Turning to `O=C(N/N=C/c1ccccc1O)c1ccncc1`, the growth in the assay on DU-145 prostate is 58.3%; with K-562 leukemia, 64.9%; with MALME-3M melanoma, 73.6%; in the assay with MDA-MB-231 breast it was 62.8%; in the assay with RXF 393 renal, 80.7%; with SF-268 CNS, 48.3%. In addition, the growth is 54% with SF-295 CNS; 70.8% in the assay with SF-539 CNS; 60.7% with UACC-257 melanoma; 50.7% in the assay on M14 melanoma; 28.5% in the assay with HCT-15 colon; 42.7% in the assay on HT29 colon. The growth with SNB-75 CNS was 86.2%; in the assay on SNB-19 CNS it was 66.6%; with U251 CNS, 39.2%; with PC-3 prostate, 69.5%; in the assay with SK-MEL-5 melanoma, 75.5%; with UACC-62 melanoma it was 33.5%. In the assay with LOX IMVI melanoma, the growth is 50.8%.
On to `CCC(=O)OCc1ccc(OC)cc1`, for which the growth with DU-145 prostate was 123%; in the assay with K-562 leukemia, 94.4%; in the assay on MALME-3M melanoma, 124%; in the assay with MDA-MB-231 breast, 101%; in the assay on RXF 393 renal it was 118%; in the assay on SF-268 CNS, 115%. In addition, the growth in the assay on SF-295 CNS is 101%; in the assay with SF-539 CNS, 93.5%; in the assay with UACC-257 melanoma it was 96.6%; with M14 melanoma, 100%; with HCT-15 colon it was 108%; with HT29 colon it was 102%. For the same compound, the growth in the assay with SNB-75 CNS was 104%; in the assay with SNB-19 CNS it was 100%; in the assay with U251 CNS, 97.3%; with PC-3 prostate it was 88.1%; with SK-MEL-5 melanoma, 108%; in the assay with UACC-62 melanoma it was 105%. Further, the growth in the assay on LOX IMVI melanoma is 98%.
